BAZ2B inh: inhibitors of human BAZ2B bromodomain; AlphaScreen BAZ2B-H3K14Ac peptide displacement; AID 504333; Potency, µM (highest dose often 114 µM), without a hit: at the highest dose activity change, negative = inhibition, most hits filed as inhibitors; 360,000 compounds, 4.4% hits; Q9UIF8; further: potency means the concentration at half of the fitted maximal effect; on the % scale 0 is the no-effect control and ±100 the full control effect; nearly all actives have a fitted effect of over 60% in size
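Complex of BAZ2B and biotin-H3K14Ac (50 nM apiece) forms over 30 min at RT, then faces library compounds up to 110 uM for another 30 min; AlphaScreen beads added, 20 min dark incubation, luminescence read.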
Six1-Eya2 blk: blocks human Six1 binding to Eya2; Q15475+O00167; AlphaScreen GST-Six1/His-Eya2 binding, biochemical; active compounds read low; activity change, % (test concentration not listed); 360,000 compounds, 0.56% hits; AID 651725; in the data active means activity change below about -65%; inconclusive means mostly about -30% to -63%; further: on the % scale 0 is the no-effect control and ±100 the full control effect
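AlphaScreen luminescence read after one hour at 37 °C in darkness. Pin-transferred compounds met GST-Six1 and His-Eya2 protein (5X stock 250 nM/500 nM) plus glutathione donor and Ni-chelate acceptor beads (5X, 50 ug/mL).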
HP1b chromo inh: blocks HP1-beta chromodomain binding to methylated histone tails | P83916 | 390,000 compounds, 0.56% hits | AlphaScreen HP1-beta / biotin-H3K9me3 peptide binding | AID 540317 | Potency, µM (titrated, usually from 114 µM), for the others: top-dose activity change, negative = inhibition, hits mostly inhibitors; further: potency means the concentration at half of the fitted maximal effect; nearly all actives have a fitted effect of over 70% in size
Target sequence (P83916 whole entry, looked up): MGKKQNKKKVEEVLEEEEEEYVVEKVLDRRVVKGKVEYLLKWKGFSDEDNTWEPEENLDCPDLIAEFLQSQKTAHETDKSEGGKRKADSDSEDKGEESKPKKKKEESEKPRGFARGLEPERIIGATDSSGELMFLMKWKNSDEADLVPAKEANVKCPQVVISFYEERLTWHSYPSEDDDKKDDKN
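HP1-beta protein (50 nM final) preincubated 30 min at room temperature with biotinylated H3(1-18)K9me3 peptide (50 nM) in PBS pH 7.4, 0.01% Tween-20, then compound added for 30 min. AlphaScreen streptavidin donor/nickel chelate acceptor beads (10 ug/mL final), 30 min dark, luminescence read.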
JMJD2A Tudor: JMJD2A Tudor domain (human) inhibition; Potency, µM (top dose mostly 114 µM), without a hit: at the top dose activity change, negative = inhibition, actives largely listed as inhibitors; AID 504339; O75164; 390,000 compounds, 4.4% hits; AlphaScreen JMJD2A-Tudor / H3K4me3 peptide binding; further: potency means the concentration at half of the fitted maximal effect; on the % scale 0 is the no-effect control and ±100 the full control effect; nearly all actives have a fitted effect of over 50% in size
G9a block: blocks human histone lysine methyltransferase G9a; Q96KQ7; G9a H3K9 monomethylation, AlphaScreen, 2 h; Potency, µM (doses to about 102 µM), without a hit: at the top dose activity, negative = inhibition, most hits filed as inhibitors; 350,000 compounds, 8.8% hits; further: potency means the concentration at half of the fitted maximal effect; on the % scale 0 is the no-effect control and ±100 the full control effect; nearly all actives have a fitted effect of over 75% in size
Target sequence (Q96KQ7 913-1193 limits assumed): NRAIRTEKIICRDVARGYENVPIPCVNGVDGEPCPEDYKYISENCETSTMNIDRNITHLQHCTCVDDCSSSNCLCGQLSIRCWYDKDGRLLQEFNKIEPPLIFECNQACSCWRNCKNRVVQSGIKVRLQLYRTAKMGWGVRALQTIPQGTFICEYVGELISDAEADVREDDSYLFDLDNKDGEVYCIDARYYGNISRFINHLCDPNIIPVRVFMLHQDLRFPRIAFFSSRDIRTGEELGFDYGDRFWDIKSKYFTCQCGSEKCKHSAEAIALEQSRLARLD
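Enzyme 20 nM + cpd, 15 min RT; add b-H3K9 pep 500 nM / SAM 20 uM; 2 h RT; anti-H3K9me1 Ab 0.5 ug/mL + SA donor / anti-rabbit acceptor beads 20 ug/mL each, 10 min; AlphaScreen read.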
CtBP-E1A inh: CtBP/E1A binding inhibition | AlphaScreen GST-E1A/His-CtBP binding, 1536-well; active compounds read low | activity change, % (concentration not given with the values) | 340,000 compounds, 0.49% hits | AID 651724; in the data active means activity change below about -65%; inconclusive means mostly about -30% to -63%; further: on the % scale 0 is the no-effect control and ±100 the full control effect
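GST-E1A and His-tagged CtBP (125 nM each as 5X stock) were preincubated with pin-transferred compound for 2 h at 37 °C in the dark, then glutathione donor and nickel acceptor beads were added for 1 h before AlphaScreen reading.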
The depositor's hits bear a star; ! = not active in a repeat; [ ] = remark or other dose. Hits are enriched below; roughly 10% of the tested compounds scored in any of these assays. Unless noted, the call rests on the fitted dose curve; in most records, active means well fitted inhibition curve with a large enough effect; inconclusive means small, poorly fitted or top-dose-only effect; inactive means no such curve, though single readings can be large or run the other way.

Screening COc1cccc(CN2CCN(Cc3cccc(Br)c3)CC2)c1OC returned BAZ2B inh 20µM*, Six1-Eya2 blk -4.4, HP1b chromo inh 22.4µM*, JMJD2A Tudor 3.16µM*, G9a block inconclusive and CtBP-E1A inh -7.6.
Screening Cn1ccc2cc(-c3ccc4ncnc(NCc5cccc(F)c5)c4c3)ccc21 returned BAZ2B inh -37.3% and G9a block -22.7%[12.7 µM].
Screening N.N.O=C(O)C1(C(=O)O)CCC1.[Pt] returned G9a block 0.631µM*.
CCc1ccc(-c2csc3[n+]2CCN3C(C)=O)cc1 was read as BAZ2B inh inconclusive, Six1-Eya2 blk -1.4, HP1b chromo inh 7.0%, JMJD2A Tudor -35.6%, G9a block 11.2µM* and CtBP-E1A inh 6.7.
Screening CCN(c1ccccc1)S(=O)(=O)c1ccc(C(=O)N(CCCN(C)C)c2nc3c(C)cccc3s2)cc1 returned BAZ2B inh 28.2µM*, Six1-Eya2 blk -29.1, HP1b chromo inh -19.4%, JMJD2A Tudor 44.7µM* and CtBP-E1A inh inconclusive.
Screening Cc1cc(NCCN2CCOCC2)c2ccc3ccccc3c2n1 returned BAZ2B inh -13.6%, Six1-Eya2 blk -20.7, HP1b chromo inh 39.5%, JMJD2A Tudor -25.1%, G9a block -9.8%[12.7 µM] and CtBP-E1A inh -14.2.
`Cc1cc2c(cc1S(=O)(=O)NCc1ccc(F)cc1)OCCN2C` gave BAZ2B inh -33.8%, HP1b chromo inh 35.3%, JMJD2A Tudor -15.1% and G9a block inconclusive.
COc1cc(/C=C2\SC(=O)N(Cc3ccc(F)cc3)C2=O)cc([N+](=O)[O-])c1O was read as BAZ2B inh 8.91µM*, Six1-Eya2 blk -3.1, HP1b chromo inh 15.8µM*, JMJD2A Tudor 28.2µM* and CtBP-E1A inh -1.1.
COC(=O)c1cc(NC(=O)c2cccc(C(F)(F)F)c2)c(=O)oc1C was read as BAZ2B inh -7.1%, Six1-Eya2 blk -1.6, HP1b chromo inh 44.4%, JMJD2A Tudor -4.7%, G9a block 28.2µM* and CtBP-E1A inh -11.5.
Screening O=S(=O)(c1ccc(F)cc1)N(CC(O)Cn1c2ccccc2c2ccccc21)c1ccccc1 (stereo not given) returned BAZ2B inh 2.2%[57.1 µM], HP1b chromo inh 29.0%, JMJD2A Tudor -15.5% and G9a block -25.9%[59 µM].
Screening O=C(CN(Cc1cccs1)C(=O)c1csnn1)NC1CCCC1 returned BAZ2B inh 13.0%, Six1-Eya2 blk 3.1, HP1b chromo inh inconclusive, JMJD2A Tudor 79.4µM*, G9a block -8.8%[59 µM] and CtBP-E1A inh 3.1.
Screening CC(NS(=O)(=O)c1ccccc1)C1COc2ccccc2O1 (stereo not given) returned BAZ2B inh -3.3%, Six1-Eya2 blk -1.2, HP1b chromo inh 38.9%, JMJD2A Tudor 7.8%, G9a block 5.8%[59 µM] and CtBP-E1A inh 3.3.
`O=C(Nc1cccc(-c2ccc(N3CCCCC3)nn2)c1)c1ccc(Br)o1` gave BAZ2B inh -6.2%, Six1-Eya2 blk -28.5, HP1b chromo inh 7.0%, JMJD2A Tudor -15.2%, G9a block 28.2µM* and CtBP-E1A inh -15.7.
`CCCOc1ccc(/C(O)=C2\C(=O)C(=O)N(c3ccccn3)C2c2ccccc2F)cc1C` (stereo not given) gave BAZ2B inh -11.1%, Six1-Eya2 blk -0.1, HP1b chromo inh -23.4%, JMJD2A Tudor inconclusive, G9a block 79.4µM* and CtBP-E1A inh 1.8.
Clc1ccc2[nH]c(-c3ccccc3)cc2c1 was read as BAZ2B inh -3.7%, Six1-Eya2 blk 12.6, HP1b chromo inh 20.7%, JMJD2A Tudor -10.0%, G9a block 9.2%[59 µM] and CtBP-E1A inh 5.5.
Screening O=C(O)/C=C/C(=O)Nc1ccc(C(=O)c2ccccc2)cc1 returned BAZ2B inh -12.9%, Six1-Eya2 blk -0.5, HP1b chromo inh 25.8%, JMJD2A Tudor -19.7%, G9a block -37.2% and CtBP-E1A inh -6.0.
COc1ccc(CN2CCN(C(=O)c3cccs3)CC2)cc1 was read as BAZ2B inh 56.2µM*, Six1-Eya2 blk 11.5, HP1b chromo inh inconclusive, JMJD2A Tudor 1.26µM*, G9a block 10µM* and CtBP-E1A inh -8.3.
Cc1ccc(CNC(=O)c2oc3ccc(S(=O)(=O)N4CCCC(C)C4)cc3c2C)cc1 (stereo not given) was read as BAZ2B inh -2.7%, HP1b chromo inh 18.5%, JMJD2A Tudor -10.6% and G9a block 7.2%[59 µM].
`CCc1cccc(NC(=O)C(NS(=O)(=O)c2ccc3nc(C)sc3c2)C(C)C)c1` (stereo not given) gave BAZ2B inh 5.1%, HP1b chromo inh 38.1%, JMJD2A Tudor -2.0% and G9a block -1.3%[59 µM].
For COc1cccc(NC(=O)CN2CCN(CC(=O)Nc3ccc(F)cc3)CC2)c1 the results were BAZ2B inh 4.3%, Six1-Eya2 blk -4.7, HP1b chromo inh 62.7%, JMJD2A Tudor -11.4%, G9a block 35.5µM* and CtBP-E1A inh 6.7.
Screening COc1cccc(NC(=O)C(=O)NCC(c2ccc3c(c2)OCO3)N2CCOCC2)c1 (stereo not given) returned BAZ2B inh -2.9%, HP1b chromo inh 25.7%[57 µM], JMJD2A Tudor -6.1% and G9a block -21.0%[59 µM].
For O=C(COC(=O)c1ccccn1)c1ccc(Br)cc1 the results were BAZ2B inh 25.1µM*, Six1-Eya2 blk inconclusive, HP1b chromo inh 18.0%, JMJD2A Tudor 28.2µM*, G9a block 50.1µM* and CtBP-E1A inh inconclusive.
`Cc1cccc(N(Cc2ccccc2)C(=O)c2ccc(F)c(S(=O)(=O)N3CCOCC3)c2)c1` gave BAZ2B inh -10.3%, Six1-Eya2 blk -2.1, HP1b chromo inh 19.3%, JMJD2A Tudor -23.4%, G9a block 0.5% and CtBP-E1A inh -2.9.
For O=C(c1cccs1)N1CCN(Cc2ccccc2)CC1 the results were BAZ2B inh -0.4%, Six1-Eya2 blk 6.2, HP1b chromo inh 19.0%, JMJD2A Tudor 0.0%, G9a block -1.9%[59 µM] and CtBP-E1A inh -0.3.
Screening Oc1ccc2ccccc2c1CNc1ccc2ccccc2c1 returned Six1-Eya2 blk -19.1, HP1b chromo inh inconclusive, JMJD2A Tudor 31.6µM* and CtBP-E1A inh -23.3.
Screening CCS(=O)(=O)N1CCc2cc(C(=O)Nc3ccc(Br)cc3F)ccc21 returned BAZ2B inh inconclusive, HP1b chromo inh 9.6%, JMJD2A Tudor inconclusive and G9a block -4.4%[59 µM].

High-throughput results as filed in PubChem BioAssay.
